“And” between values parts separate entries of the source, which are not always exact repeats. Equal values may be shown once. Inconclusive results are not listed. A call without a number means that no potency is given here. More than one record can exist for a structure, and the calls need not agree. The source made the active and inactive calls. Calls come from the whole dose curve; as a rule, active = well fitted curve in the direction sought with a large enough effect in the repeat runs; inconclusive = weak or mixed curves; inactive = no such curve, though single readings can be large; an effect the other way counts as inactive or inconclusive.
What was measured:
[1] = Caspase-3/7 induction in CHO-K1 cells by small molecules, qHTS cell viability counter screen (AID 1346979); note: nearly all actives have a fitted effect of over 35% in size; note: potency is the fitted concentration of half-maximal effect
Procedure, shortened: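 Cells (CHO-K1, wild type) are plated at 1,500 per well and incubated 5hr. Test compounds in DMSO are then pinned in, followed by 16hr at 37C and 5% CO2. Viability is read by CellTiter-Fluor fluorescence after 1hr.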

[2] = Caspase-3/7 induction in CHO-K1 cells by small molecules, qHTS assay (AID 1346980); note: nearly all actives have a fitted effect of over 15% in size
Procedure, shortened: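 Luminescent Caspase-Glo 3/7 read (30min, room temperature) quantified apoptosis induction. Cells were wild-type CHO-K1, treated with compound for 17hr at 37 C and 5% CO2.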

[3] = target: Cytochrome P450 2D6 (Homo sapiens) (UniProt P10635); assay: Cytochrome P450 Family 2 Subfamily D Member 6 (CYP2D6) small molecule antagonists: luciferase reporter qHTS assay (AID 1671196); note: nearly all actives have a fitted effect of over 50% in size; note: potency is the fitted concentration of half-maximal effect
Procedure, shortened: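 Enzyme and proluciferin substrate were first combined with test chemical for 10 min at room temperature. Adding NADPH regeneration solution started a 1 h reaction, stopped with luciferin detection reagent and read by luminescence 20 min later.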

[4] = target: Cytochrome P450 2C19 (Homo sapiens) (UniProt P33261); assay: Cytochrome P450 Family 2 Subfamily C Member 19 (CYP2C19) small molecule antagonists: luciferase reporter qHTS assay (AID 1671197); note: nearly all actives have a fitted effect of over 65% in size; note: potency is the fitted concentration of half-maximal effect
Procedure, shortened: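 CYP2C19 P450-Glo, 1536-well qHTS. Cpd + enzyme/proluciferin substrate 10 min RT; + NADPH regen, 37C 1 h; stop with luciferin detection reagent, 20 min RT, luminescence (RLU). Pos ctrl ketoconazole.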

[5] = target: Voltage-gated inwardly rectifying potassium channel KCNH2 (Homo sapiens) (UniProt Q12809); assay: Human Ether-a-go-go-Related Gene (hERG) channel small molecule antagonists: fluorescence cell-based qHTS assay (AID 1671200); note: nearly all actives have a fitted effect of over 50% in size; note: potency is the fitted concentration of half-maximal effect
Procedure, shortened: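 Channel function was assessed by thallium flux. Cells seeded the previous day and kept at 37 C took up FluxOR II dye over 1 h in the dark at room temperature, then sat another 10 min before stimulation.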

[6] = target: Cytochrome P450 3A4 (Homo sapiens) (UniProt P08684); assay: Cytochrome P450 Family 3 Subfamily A Member 4 (CYP3A4) small molecule antagonists: luciferase reporter qHTS assay (AID 1671201); note: nearly all actives have a fitted effect of over 50% in size; note: potency is the fitted concentration of half-maximal effect
Procedure, shortened: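 Compounds in DMSO were pin-transferred onto CYP3A4 enzyme-substrate mix and held 10 min at room temperature. NADPH regenerating solution started the reaction for 1 h; luciferin detection reagent stopped it, and luminescence was read after 20 min.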

[7] = target: Nuclear receptor subfamily 1 group I member 2 (Rattus norvegicus) (UniProt Q9R1A7); assay: Rat pregnane X receptor (rPXR) activation by small molecules, qHTS assay (AID 1346983); conditions: rPXR luciferase reporter cells, One-Glo luminescence, 24 h; stronger effect = higher value; note: nearly all actives have a fitted effect of over 20% in size
Procedure, shortened: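 Luminescent readout (One-Glo luciferase, 30 min room temperature) followed 24 hr compound treatment at 37 C of rPXR cells plated 2,000 per well and preincubated 5hr; qHTS format with compounds delivered in DMSO.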

[8] = target: Cytochrome P450 1A2 (Homo sapiens) (UniProt P05177); assay: Cytochrome P450 Family 1 Subfamily A Member 2 (CYP1A2) small molecule antagonists: luciferase reporter qHTS assay (AID 1671199); note: nearly all actives have a fitted effect of over 50% in size; note: potency is the fitted concentration of half-maximal effect
Procedure, shortened: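 Compounds were incubated with CYP1A2 and a luminogenic proluciferin substrate for 10 min at room temperature before the reaction was started with NADPH regeneration solution. After 1 h, detection reagent was added and light output, proportional to CYP activity, was recorded.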

[9] = target: Nuclear receptor subfamily 1 group I member 2 (Homo sapiens) (UniProt O75469); assay: Human pregnane X receptor (PXR) small molecule agonists, qHTS assay (AID 1346982); note: nearly all actives have a fitted effect of over 35% in size; note: potency is the fitted concentration of half-maximal effect
Procedure, shortened: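 Cells: HepG2 stably carrying PXR-Luc. Medium held 5% charcoal-stripped FBS. Compounds in DMSO added after 5 hr plating, incubated 24 hr, then luminescence quantified with ONE-Glo.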

[10] = target: Cytochrome P450 2C9 (Homo sapiens) (UniProt P11712); assay: Cytochrome P450 Family 2 Subfamily C Member 9 (CYP2C9) small molecule antagonists: luciferase reporter qHTS assay (AID 1671198); note: nearly all actives have a fitted effect of over 50% in size; note: potency is the fitted concentration of half-maximal effect
Procedure, shortened: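 Enzyme-substrate mix preincubated with compound 10 min at room temperature; reaction started with NADPH regeneration solution, 1 h 37C. Luminescent luciferin product read after 20 min detection reagent.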

[11] = Caspase-3/7 induction in HepG2 cells by small molecules, qHTS cell viability counter screen (AID 1346981); note: nearly all actives have a fitted effect of over 30% in size; note: potency is the fitted concentration of half-maximal effect
Procedure, shortened: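 Cell viability is measured as a cytotoxicity counter screen alongside the Caspase-Glo 3/7 readout in identical wells. Wild-type HepG2 cells are treated with test compounds for 16 hr at 37 C before CellTiter-Fluor addition and a 1-hr incubation.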

Sequence of Nuclear receptor subfamily 1 group I member 2 (Homo sapiens) (O75469 whole entry, looked up): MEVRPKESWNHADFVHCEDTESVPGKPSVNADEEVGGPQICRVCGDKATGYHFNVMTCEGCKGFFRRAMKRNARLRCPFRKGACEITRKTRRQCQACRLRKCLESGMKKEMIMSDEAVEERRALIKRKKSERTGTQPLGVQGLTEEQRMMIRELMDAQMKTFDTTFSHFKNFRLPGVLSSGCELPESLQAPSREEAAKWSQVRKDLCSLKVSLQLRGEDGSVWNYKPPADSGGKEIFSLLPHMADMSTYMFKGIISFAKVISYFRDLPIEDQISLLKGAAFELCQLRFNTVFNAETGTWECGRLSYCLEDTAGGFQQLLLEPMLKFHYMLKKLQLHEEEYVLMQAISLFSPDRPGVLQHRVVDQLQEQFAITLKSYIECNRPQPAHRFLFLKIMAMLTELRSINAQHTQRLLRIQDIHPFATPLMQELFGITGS
Sequence of Cytochrome P450 3A4 (Homo sapiens) (P08684 whole entry, looked up): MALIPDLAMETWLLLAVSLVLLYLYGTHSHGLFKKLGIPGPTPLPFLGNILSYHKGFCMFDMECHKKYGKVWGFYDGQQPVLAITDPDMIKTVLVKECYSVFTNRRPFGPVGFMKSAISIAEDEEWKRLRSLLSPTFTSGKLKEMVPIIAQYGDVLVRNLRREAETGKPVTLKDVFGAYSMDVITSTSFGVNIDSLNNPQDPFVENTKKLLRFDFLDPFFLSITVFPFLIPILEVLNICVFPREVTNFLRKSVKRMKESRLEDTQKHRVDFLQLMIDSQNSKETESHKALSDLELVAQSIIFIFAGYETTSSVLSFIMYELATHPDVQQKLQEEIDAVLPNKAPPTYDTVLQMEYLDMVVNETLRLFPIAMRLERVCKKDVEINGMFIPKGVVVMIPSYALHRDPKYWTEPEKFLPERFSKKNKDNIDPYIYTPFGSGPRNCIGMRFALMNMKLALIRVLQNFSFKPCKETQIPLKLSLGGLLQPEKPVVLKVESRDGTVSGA
Sequence of Cytochrome P450 2D6 (Homo sapiens) (P10635 whole entry, looked up): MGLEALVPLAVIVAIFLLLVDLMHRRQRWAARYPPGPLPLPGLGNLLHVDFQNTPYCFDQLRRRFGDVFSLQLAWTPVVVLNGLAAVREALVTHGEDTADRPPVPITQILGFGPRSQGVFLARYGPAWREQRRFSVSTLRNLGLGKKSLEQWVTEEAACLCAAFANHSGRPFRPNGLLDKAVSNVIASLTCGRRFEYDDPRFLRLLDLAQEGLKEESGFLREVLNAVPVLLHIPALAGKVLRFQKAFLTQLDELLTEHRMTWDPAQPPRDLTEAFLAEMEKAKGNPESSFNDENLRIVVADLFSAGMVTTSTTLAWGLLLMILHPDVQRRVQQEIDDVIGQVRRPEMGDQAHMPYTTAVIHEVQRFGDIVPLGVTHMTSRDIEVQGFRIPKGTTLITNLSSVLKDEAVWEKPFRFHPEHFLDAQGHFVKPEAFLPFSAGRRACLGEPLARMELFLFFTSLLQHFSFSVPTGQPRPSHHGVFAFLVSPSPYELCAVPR
Sequence of Cytochrome P450 2C9 (Homo sapiens) (P11712 whole entry, looked up): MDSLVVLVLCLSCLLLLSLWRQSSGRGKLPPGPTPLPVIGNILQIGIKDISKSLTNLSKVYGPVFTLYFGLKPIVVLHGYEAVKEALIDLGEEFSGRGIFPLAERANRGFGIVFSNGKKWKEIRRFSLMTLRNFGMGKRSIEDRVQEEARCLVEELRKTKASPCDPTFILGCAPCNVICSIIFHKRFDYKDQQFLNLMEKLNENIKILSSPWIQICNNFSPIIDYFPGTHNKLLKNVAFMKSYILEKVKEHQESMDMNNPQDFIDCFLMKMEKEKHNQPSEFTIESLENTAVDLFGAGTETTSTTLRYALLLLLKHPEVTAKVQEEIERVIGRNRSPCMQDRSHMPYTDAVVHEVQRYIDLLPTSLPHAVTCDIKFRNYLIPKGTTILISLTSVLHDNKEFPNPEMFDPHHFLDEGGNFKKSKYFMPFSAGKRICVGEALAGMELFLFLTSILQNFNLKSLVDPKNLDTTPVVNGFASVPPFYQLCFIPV
Sequence of Cytochrome P450 1A2 (Homo sapiens) (P05177 whole entry, looked up): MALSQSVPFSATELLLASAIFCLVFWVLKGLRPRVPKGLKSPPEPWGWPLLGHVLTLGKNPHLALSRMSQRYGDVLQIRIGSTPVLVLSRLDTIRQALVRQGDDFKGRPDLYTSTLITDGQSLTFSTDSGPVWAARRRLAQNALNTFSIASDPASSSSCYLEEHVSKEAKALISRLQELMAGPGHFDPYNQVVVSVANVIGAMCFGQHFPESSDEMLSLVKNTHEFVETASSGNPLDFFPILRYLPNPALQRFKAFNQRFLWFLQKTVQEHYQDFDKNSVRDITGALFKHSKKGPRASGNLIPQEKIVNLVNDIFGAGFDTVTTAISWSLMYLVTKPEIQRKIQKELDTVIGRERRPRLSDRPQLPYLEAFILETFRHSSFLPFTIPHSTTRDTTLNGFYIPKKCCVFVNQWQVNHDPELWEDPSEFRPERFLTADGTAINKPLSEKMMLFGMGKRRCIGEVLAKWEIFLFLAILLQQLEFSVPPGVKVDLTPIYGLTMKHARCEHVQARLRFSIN
Sequence of Cytochrome P450 2C19 (Homo sapiens) (P33261 whole entry, looked up): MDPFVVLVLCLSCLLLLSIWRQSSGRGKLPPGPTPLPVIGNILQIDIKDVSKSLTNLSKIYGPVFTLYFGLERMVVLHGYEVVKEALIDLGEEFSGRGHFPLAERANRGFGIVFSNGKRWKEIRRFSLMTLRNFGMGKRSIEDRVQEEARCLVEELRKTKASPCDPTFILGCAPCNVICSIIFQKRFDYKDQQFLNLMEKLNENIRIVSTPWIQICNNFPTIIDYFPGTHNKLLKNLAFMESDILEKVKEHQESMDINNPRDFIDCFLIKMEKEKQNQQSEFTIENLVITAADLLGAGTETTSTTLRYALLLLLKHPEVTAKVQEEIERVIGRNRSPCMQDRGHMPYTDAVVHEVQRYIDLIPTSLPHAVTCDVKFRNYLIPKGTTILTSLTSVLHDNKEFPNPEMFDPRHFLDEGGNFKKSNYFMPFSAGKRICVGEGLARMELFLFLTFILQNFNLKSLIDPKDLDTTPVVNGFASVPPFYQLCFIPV
Sequence of Voltage-gated inwardly rectifying potassium channel KCNH2 (Homo sapiens) (Q12809 whole entry, looked up): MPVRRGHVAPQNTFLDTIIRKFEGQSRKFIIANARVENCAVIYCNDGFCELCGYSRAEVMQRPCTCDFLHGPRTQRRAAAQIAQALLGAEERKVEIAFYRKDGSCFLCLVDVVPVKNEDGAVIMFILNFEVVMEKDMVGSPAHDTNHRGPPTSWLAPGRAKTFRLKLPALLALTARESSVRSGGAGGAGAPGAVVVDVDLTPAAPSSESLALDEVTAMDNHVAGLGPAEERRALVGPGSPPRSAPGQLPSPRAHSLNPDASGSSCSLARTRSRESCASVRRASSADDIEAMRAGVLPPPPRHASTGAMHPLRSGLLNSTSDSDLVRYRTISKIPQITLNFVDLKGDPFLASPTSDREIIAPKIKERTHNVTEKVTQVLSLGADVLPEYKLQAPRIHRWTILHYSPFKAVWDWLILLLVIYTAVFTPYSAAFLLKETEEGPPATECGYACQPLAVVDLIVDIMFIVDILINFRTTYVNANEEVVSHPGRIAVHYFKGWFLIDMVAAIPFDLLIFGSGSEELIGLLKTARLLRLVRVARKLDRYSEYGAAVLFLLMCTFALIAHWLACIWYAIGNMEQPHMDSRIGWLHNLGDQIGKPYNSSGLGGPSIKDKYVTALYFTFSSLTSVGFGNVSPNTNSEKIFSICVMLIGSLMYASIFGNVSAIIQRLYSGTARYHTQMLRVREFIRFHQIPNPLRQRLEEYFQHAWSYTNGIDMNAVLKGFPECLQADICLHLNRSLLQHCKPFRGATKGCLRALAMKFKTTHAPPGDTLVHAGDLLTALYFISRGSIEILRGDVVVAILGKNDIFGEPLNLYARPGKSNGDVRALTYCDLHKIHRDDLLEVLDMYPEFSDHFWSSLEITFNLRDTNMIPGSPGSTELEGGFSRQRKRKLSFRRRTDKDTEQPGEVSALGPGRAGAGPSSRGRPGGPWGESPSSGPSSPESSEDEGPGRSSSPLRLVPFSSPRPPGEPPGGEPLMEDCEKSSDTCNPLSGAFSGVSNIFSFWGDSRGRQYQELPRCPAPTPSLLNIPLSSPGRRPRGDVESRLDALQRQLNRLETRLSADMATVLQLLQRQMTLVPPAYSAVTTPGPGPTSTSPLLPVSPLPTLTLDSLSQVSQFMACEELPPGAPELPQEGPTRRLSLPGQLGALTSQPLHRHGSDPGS
Sequence of Nuclear receptor subfamily 1 group I member 2 (Rattus norvegicus) (Q9R1A7 whole entry, looked up): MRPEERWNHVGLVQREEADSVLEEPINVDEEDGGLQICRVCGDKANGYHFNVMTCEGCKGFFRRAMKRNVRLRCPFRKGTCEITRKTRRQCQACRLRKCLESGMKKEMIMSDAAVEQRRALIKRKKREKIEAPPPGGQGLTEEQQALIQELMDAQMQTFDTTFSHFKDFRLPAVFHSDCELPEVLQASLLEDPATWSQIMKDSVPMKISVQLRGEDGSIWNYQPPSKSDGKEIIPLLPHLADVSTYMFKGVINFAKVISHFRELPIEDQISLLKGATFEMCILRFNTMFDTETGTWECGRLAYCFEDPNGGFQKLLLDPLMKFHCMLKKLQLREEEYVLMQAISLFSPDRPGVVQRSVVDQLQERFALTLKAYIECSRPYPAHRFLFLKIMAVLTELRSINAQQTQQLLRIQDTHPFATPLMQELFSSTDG

| Compound | Potency [1] | Potency [2] | Potency [3] | Potency [4] | Potency [5] | Potency [6] | max activation [7] | Potency [8] | Potency [9] | Potency [10] | Potency [11] |
| --- | --- | --- | --- | --- | --- | --- | --- | --- | --- | --- | --- |
| CC(=O)C1=C(C)[C@@H]2C[C@@]3(C1)[C@H](C)CC[C@H]3C2(C)C | inactive | inactive | inactive | 93.5 µM (active) and 39.9 µM (active) | 24.5 µM (active) | 25.2 µM (active) |  |  |  |  |  |
| CC1COc2c(N3CCN(C)CC3)c(F)cc3c(=O)c(C(=O)O)cn1c23 (stereo unspecified) | inactive | inactive | inactive | inactive | inactive |  | -3.36% (inactive) | inactive |  |  |  |
| c1ccc2c(c1)CCCC2C1=NCCN1 (stereo unspecified) | inactive | inactive |  |  | inactive |  |  |  |  |  |  |
| O=Cc1ccc(Cl)cc1 | inactive | inactive |  |  | inactive | inactive |  |  | inactive |  |  |
| O=C(Cl)c1cccc(C(=O)Cl)c1 | inactive | inactive | inactive | 79.6 µM (active) and inactive | inactive | inactive |  | inactive | inactive |  |  |
| CCCCN(CCO)CCCC | inactive | inactive | 36.4 µM (active) |  | inactive | inactive |  |  |  |  |  |
| CC(C)(C)c1ccc(O)c(C(C)(C)C)c1 | 60.9 µM (active) and 54.5 µM (active) |  | 19.9 µM (active) | 9.99 µM (active) and 17.8 µM (active) |  | 35.6 µM (active) |  | 35.4 µM (active) and 56.4 µM (active) | inactive | 12.6 µM (active) and 11.2 µM (active) |  |
| Cc1cccc(O)c1C | inactive | inactive | inactive | 70.5 µM (active) and inactive | inactive | inactive |  | 46.1 µM (active) | inactive |  |  |
| c1ccc2c(c1)-c1cccc3c1c-2cc1ccccc13 | 47.4 µM (active) | inactive | 27.6 µM (active) and inactive |  | inactive | inactive |  | 694 nM (active) and 1 µM (active) | 29.9 µM (active) and 21.7 µM (active) |  |  |
| CCCOC(=O)c1cc(O)c(O)c(O)c1 | 48.3 µM (active) and 30.6 µM (active) | inactive | 31.6 µM (active) and 35.6 µM (active) | 79.3 µM (active) and 56.4 µM (active) | inactive | inactive |  | 39.7 µM (active) and 39.9 µM (active) | 27.3 µM (active) |  |  |
| Cc1c(O)cccc1C(=O)N[C@@H](CSc1ccccc1)[C@H](O)CN1C[C@H]2CCCC[C@H]2C[C@H]1C(=O)NC(C)(C)C | 5.95 µM (active) and 10.6 µM (active) | inactive | 8.71 µM (active) and 15.5 µM (active) | 9.77 µM (active) | inactive |  |  | inactive |  | 19.5 µM (active) and 24.5 µM (active) |  |
| CNCCC(Oc1ccc(C(F)(F)F)cc1)c1ccccc1 (stereo unspecified) | 67.7 µM (active) and 29.8 µM (active) |  |  |  |  |  |  |  |  |  | 60.3 µM (active) |
| O=C(O)c1cn(-c2ccc(F)cc2)c2cc(N3CCNCC3)c(F)cc2c1=O | inactive | inactive | inactive | inactive | inactive | inactive | -0.0913% (inactive) | inactive |  | inactive |  |
| CCCCCCCCCCCCCC[P+](CCCC)(CCCC)CCCC | 2.42 µM (active) and 7.7 µM (active) | inactive | 223 nM (active) and 399 nM (active) | 56.1 µM (active) and 39.9 µM (active) | 194 nM (active) and 275 nM (active) | inactive |  | 70.6 µM (active) and 79.6 µM (active) | 2.16 µM (active) and 6.86 µM (active) |  |  |
| C=CC(=O)OCCCCCCOC(=O)C=C | 43.8 µM (active) and 43.3 µM (active) |  | inactive | 39.9 µM (active) | inactive | 40.4 µM (active) |  | 28.6 µM (active) and 31.7 µM (active) | inactive |  | inactive |
| c1ccc2cc3c(ccc4ccccc43)cc2c1 | inactive | inactive | 35.7 µM (active) | 50.2 µM (active) | inactive | inactive |  | 897 nM (active) and 894 nM (active) | 27.4 µM (active) and 10.9 µM (active) |  |  |

Reference: PubChem BioAssay (Tox21)
